From PubChem
Rows were chosen to be rich in hits. Some 10% of all compounds tested hit in one or more screens of this group.
Lamin A splicing – changes lamin A minigene splicing in HeLa cells; HeLa LMNA splicing GFP/RFP minigene ratio, 48 h; Potency, µM (top dose mostly 46.1 µM), for the others: top-dose ratio change, negative = inhibition, hits mostly inhibitors; 200,000 compounds, 0.01% hits; AID 1487; active means well fitted inhibition curve with a large enough effect in the signal ratio, with a control signal flat, not every such curve was filed as active; inconclusive means small, poorly fitted or top-dose-only effect, or effect the other way, or a change in a side signal; the % refers to the signal ratio; further: potency means the concentration at half of the fitted maximal effect
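S3 HeLa cells stably expressing lamin A-EGFP splicing minigene plus DsRed2, 600 cells/well, 48 h compound exposure at 37C. Laser-scanning cytometry; analysed as GFP (500-530 nm)/RFP (575-640 nm) total intensity ratio; 0.5% DMSO vehicle.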
HPGD inh – HPGD (human) dehydrogenase inhibition. purified HPGD, NADH fluorescence kinetic, PGE2 substrate. Potency, µM, for inactives: at the highest dose activity change, negative = inhibition, actives largely listed as inhibitors. 150,000 compounds, 4.3% hits; further: potency means the concentration at half of the fitted maximal effect
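NADH formation kinetics: reaction with 30 uM PGE2 and 1 mM NAD+ (final), 20 nM enzyme, Tris-HCl pH 8 with Tween 20, after 15 min compound preincubation at room temperature. Fluorescence change, last versus first of five reads.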
PNC inhibitor – blocks assembly of the perinucleolar compartment; activity change (PNC), negative = inhibition, % at 10 µM; PC3M PTB-GFP, PNC prevalence imaging, 16 h; active compounds read low; 140,000 compounds, 3.1% hits;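 active means readout at or below -70, meaning at least 70% loss of cells showing the perinucleolar compartment, a nuclear body marking cancer cells; inconclusive means readout between -30 and a set limit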;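 further: plate controls were DMSO wells for no effect and camptothecin positive control wells for full effect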
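Read-out is percentage of cells bearing a perinucleolar compartment, from automated 20x imaging of fixed, Hoechst-stained PC3M PTB-GFP cells. Cells were seeded 4 h, then exposed 16 h to compound (23 nl of library stock) in duplicate plates.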
ALOX12 inhib – blocks human 12-lipoxygenase activity. P18054. purified 12-hLO, xylenol orange hydroperoxide absorbance. Potency, µM (top dose mostly 57.1 µM), inactives show at the top dose activity change, negative = inhibition, usual class: inhibitors. 150,000 compounds, 0.12% hits; active means well fitted inhibition curve with a large enough effect; inconclusive means small, poorly fitted or top-dose-only effect; further: potency means the concentration at half of the fitted maximal effect; nearly all actives have a fitted effect of over 55% in size
Target sequence (P18054 whole entry, looked up): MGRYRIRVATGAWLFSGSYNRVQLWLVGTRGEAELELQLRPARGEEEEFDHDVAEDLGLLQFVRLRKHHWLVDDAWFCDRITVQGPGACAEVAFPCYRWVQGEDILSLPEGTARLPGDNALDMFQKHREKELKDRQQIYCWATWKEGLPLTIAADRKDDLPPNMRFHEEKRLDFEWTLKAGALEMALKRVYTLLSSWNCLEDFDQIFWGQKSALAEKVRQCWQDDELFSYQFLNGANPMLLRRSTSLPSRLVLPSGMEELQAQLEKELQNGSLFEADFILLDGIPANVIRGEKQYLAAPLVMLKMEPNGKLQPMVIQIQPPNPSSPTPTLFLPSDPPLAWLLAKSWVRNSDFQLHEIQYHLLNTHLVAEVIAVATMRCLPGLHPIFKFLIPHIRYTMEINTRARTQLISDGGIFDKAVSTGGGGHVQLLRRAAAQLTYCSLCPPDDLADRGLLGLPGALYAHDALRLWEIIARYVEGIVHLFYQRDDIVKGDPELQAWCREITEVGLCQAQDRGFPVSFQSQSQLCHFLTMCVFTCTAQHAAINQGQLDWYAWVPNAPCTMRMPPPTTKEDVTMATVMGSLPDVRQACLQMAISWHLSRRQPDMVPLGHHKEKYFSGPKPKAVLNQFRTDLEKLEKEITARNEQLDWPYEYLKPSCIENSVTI
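Xylenol orange chromogenic assay: hydroperoxide from 12hLO oxidises Fe(II), giving red-shifted Fe(III)-XO absorbance. Conditions: 150 nM enzyme, 40 uM arachidonic acid, 25 mM Hepes pH 7.0, 0.01% Triton X-100, 30 min, room temperature.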
ALDH1A1 block – blocks purified human ALDH1A1 activity. P00352. Purified ALDH1A1, NADH fluorescence, propionaldehyde substrate. Potency, µM (highest dose often 75.3 µM), inactives show at the highest dose activity, negative = inhibition, hits mostly inhibitors. 220,000 compounds, 7.3% hits;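 further: potency means the concentration at half of the fitted maximal effect; plate controls were no enzyme wells and a reference inhibitor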
Starred values were filed as active, the others as inactive; ? = inconclusive; . = not tested or not shown; [ ] = another dose, or the depositor's remark. Unless noted, the call rests on the fitted dose curve; in most records, active means well fitted inhibition curve with a large enough effect (not every such curve was filed as active); inconclusive means small, poorly fitted or top-dose-only effect, or another doubt; inactive means no such curve, though single readings can be large or run the other way. Unless noted, on the % scale 0 is the no-effect control and ±100 the full control effect.

SMILES | Lamin A splicing | HPGD inh | PNC inhibitor | ALOX12 inhib | ALDH1A1 block
CC(=O)c1ccsc1-c1c(C)cc2oc(=O)cc(-c3ccccc3)c2c1C | . | 40µM* | . | -3%[0.00818 µM] | ?
CC(C)CN(CCCNC(=O)c1cc(=O)[nH]c2ccc(S(=O)(=O)N3CCCCCC3)cc12)CC(C)C | -1%[46 µM] | . | . | . | .
COc1cc(CNCCc2c[nH]c3ccccc23)ccc1OCc1ccc(F)cc1 | -4% | -6% | 13 | -5% | 9%
COc1ccc2c(c1)c1ccc3c(c1n2C)C(=O)C=CC3=O | . | . | . | . | 0.28µM*
NNC(=O)c1[nH]c2ccc(Cl)cc2c1-c1ccccc1 | . | . | . | . | 1.1µM*
O=C(O)CNC(=O)[C@H]1NC(C(F)(F)F)(C(F)(F)F)OC1(C(F)(F)F)C(F)(F)F | . | 0% | . | 0%[11.4 µM] | 1%[13.5 µM]
CCCN(C(=O)c1cc2ccc3cccnc3c2[nH]1)c1ccc(F)cc1 | -2%[46 µM] | . | . | . | .
CCOC(=O)c1c(/N=C/N(C)C)sc(/C=N/Nc2ccccc2)c1-c1ccccc1Cl | ? | . | 49 | -13% | 13µM*
O=c1c2ccccc2nc(-c2ccccc2)n1Cc1ccc(Cl)cc1 | -18% | -13% | 0 | 3% | 6.3µM*
Cc1[nH]nc(N=CC2=C(O)CC(C)(C)CC2=O)c1-c1ccccc1 | ? | -17% | ? | 1% | 28µM*
COCCNC(=O)Cn1cc(C(=S)N2CCOCC2)c2ccccc21 | 1%[46 µM] | . | . | . | 32µM*
COc1ccc(N2C(=O)C(Cl)=C(Nc3ccccc3O)C2=O)cc1 | -20% | 14µM* | ? | -13% | 16µM*
O=C(NCc1ccncc1)C1COc2ccccc2O1 (centres undefined) | 2% | -1% | -16 | -2% | 4%
Cc1ccc(-c2ccc(/C=C(\C#N)C(=O)Nc3cc(C)nn3-c3ccccc3)o2)cc1 | -7% | -8% | 10 | 1% | 11%
CCNC(=O)/C(=C/c1ccco1)NC(=O)/C=C/c1ccccc1 | 17% | 18µM* | -17 | ? | ?
CC1CCN(S(=O)(=O)c2ccc3[nH]ccc3c2)CC1 | -11%[46 µM] | . | . | . | .
CCN(CC)CCCN1C(=O)C(=O)/C(=C(/O)c2ccc3c(c2)OCCO3)C1c1ccc(C)o1 (centres undefined) | 4% | -15% | -19 | -13% | 25µM*
COC(=O)c1ccc(C)c(NS(=O)(=O)c2ccc(OC)cc2)c1 | -8% | -2% | -94* | -10% | 0.79µM*
COC(=O)CSc1nc2ccccc2n1CC(=O)N(C(C)C)C(C)C | -7% | . | 6 | 4% | 0%
CC(C)c1ccc(C2C3CSCC=C3C(C#N)=C(N)C2(C#N)C#N)cc1 (centres undefined) | 5% | ? | 12 | -13% | 16µM*
CCN1C(=O)[C@H]2[C@H]3[C@H](O)[C@H](O)C/C(=N/OC[C@@H](O)[C@H]4O[C@H]5OC(C)(C)O[C@H]5[C@@H]4O)[C@@H]3CC[C@@H]2C1=O | . | . | . | . | 14%[13.5 µM]
CCOc1ccc(S(=O)(=O)NCc2ccccn2)cc1 | -6% | -15% | -111* | 4% | ?
CCn1ccc2c(OCC(=O)Nc3ccc(OC)cc3OC)cccc2c1=O | 0%[46 µM] | . | . | . | .
Cc1noc(NC(=O)c2ccccc2Cl)c1C#N | -10% | 3% | 15 | 4% | 12%
CCOc1ccc(-n2c(C)nc3cc(C(=O)NC4CCCC4)ccc32)cc1 | -11%[46 µM] | . | . | . | .
SMILES | Lamin A splicing | HPGD inh | PNC inhibitor | ALOX12 inhib | ALDH1A1 block
N#Cc1c(NC(=O)C2CC=CCC2C(=O)O)sc2c1CCCCCC2 (centres undefined) | ? | 18µM* | ? | -4% | ?
COCCCN1C(=O)c2ccc(C(=O)Nc3cccc(OC)c3)cc2C1=O | -6% | -13% | 31 | -3% | 1.6µM*
Cc1ccccc1C(=O)Nc1cc(-c2ccc(Cl)cc2)nn1-c1ccccc1 | -14%[46 µM] | . | . | . | .
O=C(O)c1ccc(Oc2ccccc2)o1 | . | . | . | . | 2%
Cc1ccc(N2C(=O)C3C4C=CC(CNC(=S)N5CCN(c6ccccc6)CC5)(O4)C3C2=O)cc1 (centres undefined) | . | . | . | . | 0.63µM*
COc1cccc(N2CC(C(=O)Oc3ccc4ccccc4c3)CC2=O)c1 (centres undefined) | 4% | -13% | 22 | -2% | -1%
COc1ccc(C(=O)NC(=S)Nc2cccnc2)cc1[N+](=O)[O-] | . | . | . | . | 22µM*
CCCOc1ccc(C2C(=O)N(C3CCCCCC3)CC(=O)N2CCC)cc1OC (centres undefined) | 2%[46 µM] | . | . | . | .
Cc1oc(-c2nc3ccccc3n2C)cc1C(=O)c1ccccc1 | -9% | 35µM* | -13 | -2% | ?
N#CC1=C(N)SC(N)=C(C#N)C1Cc1ccccc1 | -2% | 11µM* | 34 | -23% | 8.9µM*
COc1cc(/C=N/Nc2snc(SC)c2C#N)ccc1O | ? | ? | -13 | -5% | 1%
Cc1csc(Nc2ccccc2)n1 | -3%[46 µM] | . | . | . | -8%
CCOC(=O)c1sc(NC(=O)C2CCCO2)c(C(=O)OCC)c1C (centres undefined) | 7% | ? | 19 | -6% | 8.9µM*
Cc1cc(NC(=O)CCC2CCCC2)no1 | 1% | -9% | ? | 3% | -10%
C[C@H](Br)C(=O)c1ccc2cc(Br)c3ccccc3c2c1 | . | 1% | . | 4%[11.4 µM] | ?
Cc1ccc(C)c(N2CCN(S(=O)(=O)c3ccc(F)c(C(=O)Nc4ccc(Cl)cc4Cl)c3)CC2)c1 | -8%[46 µM] | . | . | . | .
Cc1c(-c2nc(-c3ccc4c(c3)[nH]c(=O)n4C)no2)cccc1[N+](=O)[O-] | -18%[46 µM] | . | . | . | .
COc1cc(/C=C(/C#N)c2nc3ccccc3[nH]2)ccc1OCC(=O)Nc1ccccc1C(C)C | ? | ? | -86* | -4% | ?
Cc1cccc(NC(=S)NCC23C=CC(O2)C2C(=O)N(c4ccc(Cl)cc4)C(=O)C23)c1 (centres undefined) | ? | -27% | 40 | -12% | 1.4µM*
COc1ccc(CCNc2oc(COc3ccccc3F)nc2C#N)cc1OC | ? | -10% | 16 | -12% | ?
CCOc1ccc2c(c1)nc(SCC(=O)c1cccs1)n2C | 2% | -10% | 48 | -6% | ?
Cc1ccc(CCNC(=O)c2cc3cc(S(=O)(=O)N4CCCCC4)ccc3n2C)cc1 | 16%[46 µM] | . | . | . | .
Nc1cc(N)nc(SCC(=O)N2CCCCC2)n1 | 2% | 28µM* | 35 | 4% | -4%
COc1ccc(CCNC(=O)C2CCN(S(=O)(=O)N3CCCCCC3)CC2)cc1OC | -3% | -7% | -6 | 0% | 7.9µM*
Cc1nn(C)c2nc(NNC(=O)Nc3cc(Cl)nc(Cl)c3)cc(C(C)C)c12 | . | -9% | . | -6%[0.00818 µM] | 4%
SMILES | Lamin A splicing | HPGD inh | PNC inhibitor | ALOX12 inhib | ALDH1A1 block
CCOC(=O)N1CCN(C(=O)CSCc2nc(-c3ccccc3F)oc2C)CC1 | 8% | -19% | 39 | 10% | 22µM*
O=C(Cn1cc(C(F)(F)F)ccc1=O)N/N=C/c1cccc(Cl)c1 | -12% | -9% | ? | 0% | 11%
N#Cc1cnc(SCC(=O)c2ccccc2)nc1N | 19% | -14% | 2 | -6% | -7%
COCCNc1nc(CSc2ccccc2)nc2sc(C)c(C)c12 | 9% | . | -86* | -3% | ?
C=CCNC(=S)NNC(=O)c1ccc(OC(C)C)cc1 | -3% | -16% | -91* | 2% | ?
Cc1c(Cl)cccc1NC(=O)C[C@H]1Sc2ccccc2NC1=O | . | -1% | . | -2%[11.4 µM] | 18%[13.5 µM]
